Reference: PubChem BioAssay AID1159580 (chemical genetic matrix, 2015)
The whole screen tested about 5,500 compounds, of which about 2,000 (36%) were called active. About 18% were inconclusive and are not listed. Cut-off read from the data, not from the text of the source: active = normalized growth mostly below about 0.91 (no sharp cut-off); inconclusive = no clear call, values can overlap the other calls; inactive = mostly above about 0.92. The list shows a part of the results.

Assay: chemical genetic growth profiling, strain panel (AID 1159580);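 note: tested at 20 µM; growth read once vehicle control cultures reached saturation at 30 °C; 1 = growth at the plate median or of vehicle wells; lower values mean less growth of the strain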
Details: growth OD

Measured: normalized growth

COc1cc2c(cc1OC)C1(O)C(=O)c3ccc(O)c(C(=O)O)c3OC1CO2 (stereo not drawn)
inactive: S. cerevisiae deletion strains, locus YKL009W, strain mrt4, stronger effect = lower value 1.06 | S. cerevisiae deletion strains, locus YKL068W, stronger effect = lower value 0.983 | S. cerevisiae deletion strains, locus YKL085W, strain MDH1 (second series), stronger effect = lower value 0.975 | S. cerevisiae deletion strains, locus YKL085W, strain MDH1, stronger effect = lower value 0.975 | S. cerevisiae deletion strains, locus YKL160W, strain elf1, stronger effect = lower value 0.984 | S. cerevisiae deletion strains, locus YKL190W, strain CNB1, stronger effect = lower value 0.991 | S. cerevisiae deletion strains, locus YKR001C, strain vps1, stronger effect = lower value 1.01 | S. cerevisiae deletion strains, locus YKR026C, strain gcn3, stronger effect = lower value 0.99 | S. cerevisiae deletion strains, locus YKR091W, strain srl3, stronger effect = lower value 0.992 | S. cerevisiae deletion strains, locus YLL001W, strain dnm1, stronger effect = lower value 1 | S. cerevisiae deletion strains, locus YLL026W, stronger effect = lower value 0.993 | S. cerevisiae deletion strains, locus YLL041C, strain sdh2, stronger effect = lower value 0.998 | S. cerevisiae deletion strains, locus YLR027C, strain aat2, stronger effect = lower value 0.998 | S. cerevisiae deletion strains, locus YLR039C, strain RIC1, stronger effect = lower value 1.08 | S. cerevisiae deletion strains, locus YLR058C, strain SHM2, stronger effect = lower value 1.01 | S. cerevisiae deletion strains, locus YLR102C, strain apc9, stronger effect = lower value 0.975 | S. cerevisiae deletion strains, locus YLR113W, strain HOG1, stronger effect = lower value 0.982 | S. cerevisiae deletion strains, locus YLR221C, strain rsa3, stronger effect = lower value 1.02 | S. cerevisiae deletion strains, locus YLR258W, strain gsy2, stronger effect = lower value 0.99 | S. cerevisiae deletion strains, locus YLR262C, strain YPT6 (second series), stronger effect = lower value 1.02 | S. cerevisiae deletion strains, locus YLR262C, strain YPT6, stronger effect = lower value 1.08 | S. cerevisiae deletion strains, locus YLR268W, strain sec22, stronger effect = lower value 1.02 | S. cerevisiae deletion strains, locus YLR320W, strain mms22, stronger effect = lower value 1.01 | S. cerevisiae deletion strains, locus YLR330W, strain CHS5, stronger effect = lower value 1 | S. cerevisiae deletion strains, locus YLR342W, strain FKS1, stronger effect = lower value 1.02 | S. cerevisiae deletion strains, locus YLR357W, strain rsc2, stronger effect = lower value 0.987 | S. cerevisiae deletion strains, locus YLR370C, strain arc18, stronger effect = lower value 0.988 | S. cerevisiae deletion strains, locus YLR371W, strain rom2, stronger effect = lower value 1 | S. cerevisiae deletion strains, locus YLR384C, strain iki3, stronger effect = lower value 0.985 | S. cerevisiae deletion strains, locus YLR418C, strain cdc73, stronger effect = lower value 1 | S. cerevisiae deletion strains, locus YML016C, strain PPZ1, stronger effect = lower value 1.01 | S. cerevisiae deletion strains, locus YML032C, strain rad52, stronger effect = lower value 1.01 | S. cerevisiae deletion strains, locus YML120C, strain ndi1, stronger effect = lower value 1 | S. cerevisiae deletion strains, locus YML124C, strain tub3, stronger effect = lower value 0.99 | S. cerevisiae deletion strains, locus YMR058W, strain fet3, stronger effect = lower value 0.995 | S. cerevisiae deletion strains, locus YMR078C, strain ctf18, stronger effect = lower value 0.992 | S. cerevisiae deletion strains, locus YMR125W, strain sto1, stronger effect = lower value 0.983 | S. cerevisiae deletion strains, locus YMR129W, stronger effect = lower value 0.987 | S. cerevisiae deletion strains, locus YMR205C, strain PFK2, stronger effect = lower value 1.02 | S. cerevisiae deletion strains, locus YMR223W, strain ubp8, stronger effect = lower value 0.98 | S. cerevisiae deletion strains, locus YMR231W, strain pep5, stronger effect = lower value 0.994 | S. cerevisiae deletion strains, locus YMR307W, strain GAS1, stronger effect = lower value 1.18 | S. cerevisiae deletion strains, locus YNL067W, strain RPL9B, stronger effect = lower value 0.977 | S. cerevisiae deletion strains, locus YNL071W, strain lat1, stronger effect = lower value 0.991 | S. cerevisiae deletion strains, locus YNL128W, strain TEP1, stronger effect = lower value 1 | S. cerevisiae deletion strains, locus YNL153C, strain GIM3, stronger effect = lower value 0.991 | S. cerevisiae deletion strains, locus YNL183C, strain NPR1, stronger effect = lower value 0.94 | S. cerevisiae deletion strains, locus YNL209W, strain ssb2, stronger effect = lower value 0.989 | S. cerevisiae deletion strains, locus YNL233W, strain BNI4, stronger effect = lower value 0.996 | S. cerevisiae deletion strains, locus YNL248C, strain rpa49, stronger effect = lower value 0.974 | S. cerevisiae deletion strains, locus YNL250W, strain rad50, stronger effect = lower value 0.968 | S. cerevisiae deletion strains, locus YNL271C, strain bni1, stronger effect = lower value 0.99 | S. cerevisiae deletion strains, locus YNL298W, strain CLA4, stronger effect = lower value 0.985 | S. cerevisiae deletion strains, locus YNL307C, strain MCK1, stronger effect = lower value 0.984 | S. cerevisiae deletion strains, locus YNL322C, strain KRE1 (second series), stronger effect = lower value 1.01 | S. cerevisiae deletion strains, locus YNL322C, strain KRE1, stronger effect = lower value 0.988 | S. cerevisiae deletion strains, locus YNR049C, strain mso1, stronger effect = lower value 0.996 | S. cerevisiae deletion strains, locus YNR052C, strain pop2, stronger effect = lower value 0.999 | S. cerevisiae deletion strains, locus YOL006C, strain TOP1, stronger effect = lower value 1.38 | S. cerevisiae deletion strains, locus YOL012C, strain htz1 0.856 | S. cerevisiae deletion strains, locus YOL147C, strain pex11, stronger effect = lower value 0.995 | S. cerevisiae deletion strains, locus YOR001W, strain rrp6, stronger effect = lower value 1.02 | S. cerevisiae deletion strains, locus YOR061W, strain CKA2, stronger effect = lower value 1.05 | S. cerevisiae deletion strains, locus YOR069W, strain VPS5, stronger effect = lower value 0.989 | S. cerevisiae deletion strains, locus YOR070C, strain gyp1, stronger effect = lower value 0.984 | S. cerevisiae deletion strains, locus YOR080W, strain dia2, stronger effect = lower value 0.998 | S. cerevisiae deletion strains, locus YOR083W, strain WHI5, stronger effect = lower value 0.999 | S. cerevisiae deletion strains, locus YOR106W, strain vam3, stronger effect = lower value 0.997 | S. cerevisiae deletion strains, locus YOR136W, strain idh2, stronger effect = lower value 1 | S. cerevisiae deletion strains, locus YOR144C, strain elg1, stronger effect = lower value 0.994 | S. cerevisiae deletion strains, locus YOR184W, strain ser1, stronger effect = lower value 1.07 | S. cerevisiae deletion strains, locus YOR231W, strain MKK1, stronger effect = lower value 0.989 | S. cerevisiae deletion strains, locus YOR265W, strain rbl2, stronger effect = lower value 1.01 | S. cerevisiae deletion strains, locus YOR270C, strain vph1, stronger effect = lower value 1.01 | S. cerevisiae deletion strains, locus YOR290C, strain snf2, stronger effect = lower value 0.978 | S. cerevisiae deletion strains, locus YOR316C, strain cot1, stronger effect = lower value 0.976 | S. cerevisiae deletion strains, locus YPL051W, strain arl3, stronger effect = lower value 0.982 | S. cerevisiae deletion strains, locus YPL078C, strain atp4, stronger effect = lower value 0.98 | S. cerevisiae deletion strains, locus YPL106C, strain sse1, stronger effect = lower value 0.991 | S. cerevisiae deletion strains, locus YPL240C, strain hsp82, stronger effect = lower value 0.977 | S. cerevisiae deletion strains, locus YPL241C, strain CIN2, stronger effect = lower value 0.983 | S. cerevisiae deletion strains, locus YPL256C, strain CLN2, stronger effect = lower value 0.95 | S. cerevisiae deletion strains, locus YPR119W, strain clb2, stronger effect = lower value 0.973 | S. cerevisiae deletion strains, locus YPR141C, strain kar3, stronger effect = lower value 0.96 | S. cerevisiae deletion strains, locus YPR163C, strain tif3, stronger effect = lower value 0.997 | S. cerevisiae deletion strains, locus YPR167C, strain met16, stronger effect = lower value 1 | S. cerevisiae deletion strains, strain wtn01, stronger effect = lower value 1.03 | S. cerevisiae strains, strain wild type, stronger effect = lower value 1.04
